The supplement of paper PMC9694430

test system: T1, LOC_OS01G52050-cb004; assay: thermal shift delta Tm vs DMSO control; higher = stronger stabilization (binding); settings: 12.5 µM; protein concentration 2 µM
T1 sequence (whole entry): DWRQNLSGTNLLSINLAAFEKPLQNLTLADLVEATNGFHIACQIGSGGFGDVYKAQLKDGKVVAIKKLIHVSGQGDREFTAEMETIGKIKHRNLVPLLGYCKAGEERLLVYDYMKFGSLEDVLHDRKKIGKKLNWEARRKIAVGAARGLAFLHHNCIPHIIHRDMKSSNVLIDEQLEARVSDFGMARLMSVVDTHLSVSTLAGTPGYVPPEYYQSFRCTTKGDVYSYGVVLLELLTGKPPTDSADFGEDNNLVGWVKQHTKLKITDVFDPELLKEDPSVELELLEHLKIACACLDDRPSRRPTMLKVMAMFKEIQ
Outline: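 Compounds dissolved in DMSO were added to purified rice kinase domain constructs, which had been expressed in E. coli, for differential scanning fluorimetry. Each well held 19.5 μl of 2 μM kinase in 100 mM potassium phosphate pH 7.5, 150 mM NaCl, 10% glycerol and 5 × SYPRO Orange. Fluorescence was followed from 25°C to 95°C at a rate of 0.05°C/s. Shifts in Boltzmann-fitted melting temperature are triplicate means relative to DMSO-only protein.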

SMILES	thermal shift delta Tm
CCOc1cc2ncc(C#N)c(Nc3ccc(OCc4ccccn4)c(Cl)c3)c2cc1NC(=O)/C=C/CN(C)C [Neratinib (HKI-272)]	2.11 °C
COc1cc2nccc(Oc3ccc(NC(=O)Nc4cc(C)on4)c(Cl)c3)c2cc1OC [Tivozanib (AV-951)]	6.73 °C
O=C1NC(=O)C(c2ccccc2[N+](=O)[O-])=C1Nc1ccc(O)c(Cl)c1	-0.24 °C
Cc1c(C(=O)N2CCOc3ccc(-c4ccc(N)nc4)cc3C2)ccc(S(C)(=O)=O)c1F	0.52 °C
Cn1nccc1Nc1nccc(-c2ccn([C@H](CO)c3ccc(Cl)c(F)c3)c(=O)c2)n1	0.85 °C
COc1cc2c(N3CCN(C(=O)Nc4ccc(OC(C)C)cc4)CC3)ncnc2cc1OCCCN1CCCCC1 [Tandutinib (MLN518)]	0.86 °C
C[C@@H]1COCCN1c1cc(=O)n2c(n1)N(Cc1cncc(Cl)c1)[C@H](C(F)(F)F)CC2	0.49 °C
COc1ccc(F)c(F)c1C(=O)c1cnc(NC2CCN(S(C)(=O)=O)CC2)nc1N	-0.14 °C
O=C(NCc1ccccc1)c1csc(Nc2ccncn2)n1 [Thiazovivin]	2.17 °C
CCN(CC)CCCCNc1ncc2cc(-c3cc(OC)cc(OC)c3)c(NC(=O)NC(C)(C)C)nc2n1	0.11 °C
O=c1cc(N2CCOCC2)oc2c(-c3ccc4c(c3)OCCO4)csc12	4.58 °C
Nc1ccc(C(=O)Nc2cccc(-c3nc(N4CCOCC4)c4oc5ncccc5c4n3)c2)cn1	0.45 °C
O=C(NC[C@H](O)CO)c1ccncc1Nc1ccc(I)cc1F	0.02 °C
CCOc1cc2ncc(C#N)c(Nc3ccc(F)c(Cl)c3)c2cc1NC(=O)/C=C/CN(C)C [Pelitinib (EKB-569)]	3.13 °C
COc1cc2ncnc(Nc3ccc(Cl)cc3F)c2cc1OC	0.58 °C
Cc1cc(Nc2ncnc3ccc(NC4=NC(C)(C)CO4)cc23)ccc1Oc1ccn2ncnc2c1 [Irbinitinib (ARRY-380, ONT-380)]	1.03 °C
CC1(C)CNc2cc(NC(=O)c3cccnc3NCc3ccncc3)ccc21 [Motesanib Diphosphate (AMG-706)]	-0.22 °C
COC(=O)Nc1ccc(-c2nc(N3CCOCC3)c3cnn(C4CCN(C(=O)OC)CC4)c3n2)cc1	0.25 °C
COc1cc(C(=O)N2CCC(N3CCN(C)CC3)CC2)ccc1Nc1ncc2c(n1)N(C)c1ccccc1C(=O)N2C	-0.4 °C

SMILES	thermal shift delta Tm
C=C(C)[C@@H]1CC[C@]2(C)CC[C@]3(C)[C@H](CC[C@@H]4[C@@]5(C)CC[C@H](O)C(C)(C)[C@@H]5CC[C@]43C)[C@@H]12 [Lupeol]	0.44 °C
Oc1cccc(-c2nc(N3CCOCC3)c3oc4ncccc4c3n2)c1	0.11 °C
CCn1c(N)c(C(=O)NC)c(=O)c2ccc(C#CC(C)(O)COC)nc21 (configuration not stated)	0.36 °C
CCOc1cc(C(=O)N2CCC(N3CCN(C)CC3)CC2)ccc1Nc1ncc2c(n1)N(C1CCCC1)c1ccccc1C(=O)N2C	-0.46 °C
Cc1ccc(NC(=O)c2cccc(C(C)(C)C#N)c2)cc1Nc1ccc2ncn(C)c(=O)c2c1	0.4 °C
Nc1ccc(-c2ccc3ncc4ccc(=O)n(-c5cccc(C(F)(F)F)c5)c4c3c2)cn1 [Torin 2]	0.7 °C
CCN(CC)CCCC(C)Nc1ccnc2cc(Cl)ccc12 (configuration not stated) [Chloroquine Phosphate]	-0.11 °C
C[C@@H](N)[C@H]1CC[C@H](C(=O)Nc2ccncc2)CC1	-0.08 °C
COc1cc(N2CCC(N(C)C)CC2)ccc1Nc1ncc(Cl)c(Nc2ccccc2P(C)(C)=O)n1	3.85 °C
CCCS(=O)(=O)Nc1ccc(F)c(C(=O)c2c[nH]c3ncc(-c4ccc(Cl)cc4)cc23)c1F [Vemurafenib (PLX4032, RG7204)]	11.1 °C
CO[C@H]1C[C@@H]2CC[C@@H](C)[C@@](O)(O2)C(=O)C(=O)N2CCCC[C@H]2C(=O)O[C@H]([C@H](C)C[C@@H]2CC[C@@H](OCCO)[C@H](OC)C2)CC(=O)[C@H](C)/C=C(\C)[C@@H](O)[C@@H](OC)C(=O)[C@H](C)C[C@H](C)/C=C/C=C/C=C/1C [Everolimus (RAD001)]	0.35 °C
COc1ccc(S(=O)(=O)N(CCO)c2ccccc2CN(C)C/C=C/c2ccc(Cl)cc2)cc1 [KN-93 Phosphate]	0.47 °C
CN(C[C@@H]1COCCO1)S(=O)(=O)Nc1ccc2ccc3ncc(-c4cnn(C)c4)cc3c(=O)c2c1	10.3 °C
COc1ccc(CCNCc2ccc(OCc3ccc(Cl)nc3)c(OC)c2)cc1OC	-0.18 °C
Clc1ccc(C2(c3ccc(-c4cn[nH]c4)cc3)CCNCC2)cc1	0.38 °C
CN(C)Cc1cccc(N/C(=C2\C(=O)Nc3cc(C(N)=O)ccc32)c2ccccc2)c1	0.86 °C
CC[C@H](CO)Nc1nc(NCc2ccccc2)c2ncn(C(C)C)c2n1 [Roscovitine (Seliciclib,CYC202)]	0.24 °C
Cc1cc(Nc2cc(N3CCN(C)CC3)nc(/C=C/c3ccccc3)n2)n[nH]1	3.7 °C
